Test results taken from PubChem BioAssay (EPA / NIEHS).
Inconclusive results are not listed. Active and inactive are the calls of the source. The calls were made as follows, unless noted: active = hit-call score of the fitted dose curve at least 0.9, where 1 is the maximum; inactive = score below 0.9.

What was measured:
[1] = read-out: Monokine induced gamma interferon (MIG), CXCL9 (gene 4283); experiment: BSK_3C_MIG: BioMAP Diversity Plus: 3C Assay for Monokine induced gamma interferon (MIG) Biomarker Activity (AID 2283021); conditions: primary human endothelial cells (HUVEC); actives raise or lower the signal;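 as to AC50: MIG protein level measured by immunoassay in the treated endothelial cultures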
In short: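 Primary human umbilical vein endothelial cells in the 3C system were exposed to chemical for 24 h, after which MIG was quantified by ELISA. Activity was fitted bidirectionally against DMSO as negative control and baseline.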

[2] = target: human Vitamin D Receptor (VDR), VDR (gene 7421) (UniProt P11473); experiment: ATG_VDR_TRANS: Attagene TRANS-FACTORIAL HepG2 Assay for human Vitamin D Receptor (VDR) (AID 2283022; active = hit-call score of the fitted dose curve at least 0.9, where 1 is the maximum)
In short: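 Steps: transfect HepG2 with GAL4-UAS-driven reporter constructs; dose compounds 24 h; isolate RNA, reverse-transcribe, PCR-amplify with 6-FAM-labelled primer extension and HpaI digestion; quantify fragments by capillary electrophoresis relative to DMSO.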

[3] = BSK_3C_SRB: Viability Assessment in the BioMAP Diversity Plus: 3C Assay (AID 2283023); conditions: primary human endothelial cells (HUVEC);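 also: cells read 24 h after compound dosing; fitted both ways against DMSO so a hit may be signal rise or drop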
In short: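 Absorbance at 560 nm of sulforhodamine B-stained (0.1%) total protein served as a cytotoxicity readout in human umbilical vein endothelial cells, 24 h after chemical treatment. Signal was fitted bidirectionally relative to DMSO.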

[4] = read-out: Matrix Metallopeptidase 1 (MMP1), MMP1 (gene 4312); experiment: BSK_BE3C_MMP1: BioMAP Diversity Plus: BE3C Assay for Matrix Metallopeptidase 1 (MMP1) Biomarker Activity (AID 2283024); conditions: primary human bronchial epithelial cells; actives raise or lower the signal
In short: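 Primary human bronchial epithelial cells were dosed with test chemicals, and MMP1 levels were measured by ELISA 24 h later. Data were fitted bidirectionally against DMSO as the negative control and activity baseline.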

[5] = BSK_3C_Vis: BioMAP Diversity Plus: 3C Assay for Morphology Visualization (AID 2283025); conditions: primary human endothelial cells (HUVEC);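 also: fitted both ways so gain or loss versus DMSO counts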
In short: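 Human umbilical vein endothelial cells in the 3C system were imaged by light microscopy 24 h after chemical dosing to record cell morphology. Activity was fitted bidirectionally against DMSO as negative control and baseline; the endpoint serves as a background control.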

[6] = BSK_4H_SRB: Viability Assessment in the BioMAP Diversity Plus: 4H Assay (AID 2283027); conditions: primary human endothelial cells (HUVEC);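 also: cells exposed to compound for 24 h before staining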;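 as to AC50: curves fitted both ways versus DMSO so AC50 may be loss or gain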
In short: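 Absorbance at 560 nm of SRB-stained total protein served as the viability read-out in confluent primary human umbilical vein endothelium 24 h after chemical treatment. Curves were fitted bidirectionally against DMSO as negative control.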

[7] = BSK_BE3C_SRB: Viability Assessment in the BioMAP Diversity Plus: BE3C Assay (AID 2283028); conditions: primary human bronchial epithelial cells;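 as to AC50: fitted both ways so AC50 may mark signal gain or loss versus DMSO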
In short: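 Cells (human bronchial epithelial, primary) are treated with chemicals, and after 24 h the parallel cultures are fixed in 10% TCA. These are then stained with 0.1% SRB and read at 560 nm. Gain or loss of signal is fitted relative to DMSO.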

[8] = read-out: Thrombomodulin, THBD (gene 7056); experiment: BSK_3C_Thrombomodulin: BioMAP Diversity Plus: 3C Assay for Thrombomodulin Biomarker Activity (AID 2283029); conditions: primary human endothelial cells (HUVEC); actives raise or lower the signal
In short: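 Primary human umbilical vein endothelial cells (3C system) were exposed to chemical for 24 h, then thrombomodulin levels were measured by ELISA. Activity was fitted bidirectionally against the DMSO negative control as baseline.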

[9] = read-out: Urokinase-type plasminogen activator receptor (uPAR), PLAUR (gene 5329); experiment: BSK_4H_uPAR: BioMAP Diversity Plus: 4H Assay for Urokinase-type plasminogen activator receptor (uPAR) Biomarker Activity (AID 2283030); conditions: primary human endothelial cells (HUVEC); actives raise or lower the signal
In short: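 Cell-surface uPAR ELISA signal, measured 24 h after dosing human umbilical vein endothelial cells, was analyzed with bidirectional fitting relative to DMSO. Parallel SRB staining of total protein tracked overt cytotoxicity.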

[10] = read-out: Vascular endothelial growth factor receptor 2 (Homo sapiens) (UniProt P35968); experiment: BSK_4H_VEGFRII: BioMAP Diversity Plus: 4H Assay for Vascular endothelial growth factor receptor 2 (VEGFR2) Biomarker Activity (AID 2283031); conditions: primary human endothelial cells (HUVEC); actives raise or lower the signal;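 as to AC50: cell-surface VEGFR2 protein level quantified by ELISA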
In short: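 ELISA read-out of VEGFRII in primary human umbilical vein endothelium, taken 24 h after chemical treatment. Responses are expressed relative to DMSO, with bidirectional fitting.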

[11] = read-out: Human Leukocyte Antigen - DR isotype (HLADR), HLA-DRA (gene 3122); experiment: BSK_BE3C_HLADR: BioMAP Diversity Plus: BE3C Assay for Human Leukocyte Antigen - DR isotype (HLADR) Biomarker Activity (AID 2283032); conditions: primary human bronchial epithelial cells; actives raise or lower the signal
In short: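 Human primary bronchial epithelial cells in the BE3C system were exposed to chemicals for 24 h, after which HLA-DR levels were quantified by ELISA. Activity was fitted bidirectionally, gain or loss of signal, against DMSO as negative control and baseline.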

[12] = read-out: Vascular cell adhesion molecule 1 (VCAM1), VCAM1 (gene 7412); experiment: BSK_4H_VCAM1: BioMAP Diversity Plus: 4H Assay for Vascular cell adhesion molecule 1 (VCAM1) Biomarker Activity (AID 2283033); conditions: primary human endothelial cells (HUVEC); actives raise or lower the signal
In short: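 Primary human umbilical vein endothelial cells were exposed to chemicals for 24 h, after which VCAM-1 was quantified by ELISA. Responses were fitted bidirectionally against DMSO as negative control and activity baseline.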

[13] = read-out: Interferon-gamma inducible Protein 10 (IP10), CXCL10 (gene 3627); experiment: BSK_BE3C_IP10: BioMAP Diversity Plus: BE3C Assay for Interferon-gamma inducible Protein 10 (IP10) Biomarker Activity (AID 2283034); conditions: primary human bronchial epithelial cells; actives raise or lower the signal
In short: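 Human primary bronchial epithelial cells were exposed to chemicals for 24 hours, after which IP-10 levels were measured by ELISA. Data were fitted bidirectionally against DMSO, which served as the negative control and activity baseline.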

[14] = read-out: Monokine induced gamma interferon (MIG), CXCL9 (gene 4283); experiment: BSK_BE3C_MIG: BioMAP Diversity Plus: BE3C Assay for Monokine induced gamma interferon (MIG) Biomarker Activity (AID 2283035); conditions: primary human bronchial epithelial cells; actives raise or lower the signal
In short: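 MIG level was determined by ELISA after 24 h chemical treatment of primary human bronchial epithelial cells. Values were fitted bidirectionally with DMSO as the negative control and activity baseline.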

[15] = read-out: Transforming growth factor beta 1 (TGFb1), TGFB1 (gene 7040); experiment: BSK_BE3C_TGFb1: BioMAP Diversity Plus: BE3C Assay for Transforming growth factor beta 1 (TGFb1) Biomarker Activity (AID 2283036); conditions: primary human bronchial epithelial cells; actives raise or lower the signal
In short: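 Human primary bronchial epithelial cells (BE3C system) were dosed with chemical and TGF-b1 levels measured by ELISA at 24 h. Activity was fitted bidirectionally relative to DMSO negative control as baseline.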

[16] = read-out: Plasminogen activator inhibitor-1 (PAI1), SERPINE1 (gene 5054); experiment: BSK_BE3C_PAI1: BioMAP Diversity Plus: BE3C Assay for Plasminogen activator inhibitor-1 (PAI1) Biomarker Activity (AID 2283037); conditions: primary human bronchial epithelial cells; actives raise or lower the signal
In short: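 Human primary bronchial epithelial cells were exposed to chemical for 24 h, then PAI-1 was quantified by ELISA. Activity was fitted bidirectionally relative to the DMSO negative control baseline.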

[17] = read-out: urokinase plasminogen activator (uPA), PLAU (gene 5328); experiment: BSK_BE3C_uPA: BioMAP Diversity Plus: BE3C Assay for urokinase plasminogen activator (uPA) Biomarker Activity (AID 2283038); conditions: primary human bronchial epithelial cells; actives raise or lower the signal
In short: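 Bronchial epithelial cells (human, primary); chemical 24 h; uPA by ELISA; bidirectional fit vs DMSO. SRB (0.1%, after 10% TCA fixation, 560 nm) in parallel cultures for cytotoxicity.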

[18] = read-out: Urokinase-type plasminogen activator receptor (uPAR), PLAUR (gene 5329); experiment: BSK_BE3C_uPAR: BioMAP Diversity Plus: BE3C Assay for Urokinase-type plasminogen activator receptor (uPAR) Biomarker Activity (AID 2283039); conditions: primary human bronchial epithelial cells; actives raise or lower the signal
In short: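 Primary human bronchial epithelial cells were dosed with chemical and harvested 24 h later; uPAR was quantified by ELISA. Activity was fitted bidirectionally against DMSO as negative control and baseline.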

[19] = read-out: Interleukin-6 (IL6), IL6 (gene 3569); experiment: BSK_CASM3C_IL6: BioMAP Diversity Plus: CASM3C Assay for Interleukin-6 (IL6) Biomarker Activity for (AID 2283040); conditions: primary human coronary artery smooth muscle cells; actives raise or lower the signal
[20] = read-out: Pselectin, SELP (gene 6403); experiment: BSK_4H_Pselectin: BioMAP Diversity Plus: 4H Assay for Pselectin Biomarker Activity (AID 2283026); conditions: primary human endothelial cells (HUVEC); actives raise or lower the signal
In short: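 Primary human umbilical vein endothelial cells were exposed to test chemical for 24 h, then cell-surface P-selectin was quantified by ELISA. Activity was fitted bidirectionally against DMSO as negative control and baseline.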

Measured: AC50

Sequence of human Vitamin D Receptor (VDR), VDR (gene 7421) (P11473 whole entry, looked up, the tested form may be a part): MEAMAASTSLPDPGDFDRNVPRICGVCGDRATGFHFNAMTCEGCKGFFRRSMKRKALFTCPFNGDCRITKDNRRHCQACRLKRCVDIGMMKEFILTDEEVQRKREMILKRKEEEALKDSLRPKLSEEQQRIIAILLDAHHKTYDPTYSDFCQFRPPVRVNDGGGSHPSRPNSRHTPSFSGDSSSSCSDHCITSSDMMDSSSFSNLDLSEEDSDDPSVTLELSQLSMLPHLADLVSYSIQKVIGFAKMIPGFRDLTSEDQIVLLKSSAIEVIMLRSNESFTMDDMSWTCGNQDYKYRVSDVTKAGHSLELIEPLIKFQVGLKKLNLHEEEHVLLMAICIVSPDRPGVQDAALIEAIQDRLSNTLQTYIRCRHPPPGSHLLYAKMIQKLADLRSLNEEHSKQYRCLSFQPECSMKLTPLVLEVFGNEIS

Nc1ccc(Cl)cc1N
active: [4] 1.69 µM | [8] 0.785 µM | [12] 2.74 µM
not listed: [20]
inactive: all other assays above

Cc1ccc(N=C=O)cc1N=C=O
active: [13] 20 µM
inactive: all other assays above

O=Cc1ccco1
not listed: [11]
inactive: all other assays above

O=C(N[C@H](c1ccccc1)[C@@H]1CN2CCC1CC2)c1c(Cl)ccc(C(F)(F)F)c1Cl
active: [3] 29.7 µM | [4] 44.2 µM | [5] 14.5 µM | [7] 27.4 µM | [8] 29.7 µM | [9] 17.3 µM | [11] 39.7 µM | [13] 21.9 µM | [14] 49 µM | [15] 19.4 µM | [16] 29.7 µM | [17] 22.4 µM | [18] 34.5 µM
inactive: [1] | [2] | [20] | [6] | [10] | [12] | [19]

Clc1ccc(C(c2ccc(Cl)cc2)C(Cl)Cl)cc1
active: [1] 35.2 µM | [3] 19.3 µM | [4] 13.7 µM | [5] 37.3 µM | [20] 15.1 µM | [6] 29.3 µM | [9] 31.4 µM | [10] 26.1 µM | [12] 25 µM | [13] 32.2 µM | [15] 34.6 µM | [16] 34.4 µM
inactive: [2] | [7] | [8] | [14] | [17] | [18] | [19]

CN(C)c1ccccc1
not listed: [20]
inactive: all other assays above

CCCSC(=O)N(CCC)CCC
not listed: [6] | [11]
inactive: all other assays above
